# Screening data as filed in PubChem BioAssay.
# Rows were chosen to be rich in hits. Some 3.2% of all compounds tested hit in one or more screens of this group.
# IL2 activator: qHTS of IL-2 Activators; IL-2 activation reporter assay, cell-based qHTS; stimulated with anti-CD3/CD4/CD28 beads; in transgenic mouse T cells; activation, % (series mostly up to about 46 µM); 360,000 compounds, 0.065% hits; in the data active = activation above about 50%; inconclusive = mostly about 30% to 49%; also: 0% is about no effect
#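 Readout is EGFP and DsRed signal by fluorescent plate cytometry after 18 h at 37 degrees C. Transgenic mouse T cells (750/well) received compound for 60 min before bead stimulation (anti-CD3, anti-CD4, anti-CD28); memory T cells served as non-tolerant control.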
# Nrf2 ARE act: qHTS of Nrf2 Activators. Potency, µM (top dose mostly 46.1 µM), without a hit: at the top dose activation, actives largely listed as activators. 410,000 compounds, 0.31% hits. AREc32 ARE-luciferase reporter (MCF7-derived line), luminescence, 24 h. AID 624171, 2012; also: potency is read from the fitted curve at half-maximal effect; % of control where 0% means no effect; nearly all actives have a fitted effect of over 65% in size
#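 AREc32_Fluc, 1000 cells/well, OPTI-MEM + 5% FBS, o/n 37 deg C 5% CO2; 23 nL cpd by pin tool, 24 hr; Steady-Glo 30 min RT, luminescence.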
# BRCA1 expr up: qHTS Assay to Identify Small Molecule Activators of BRCA1 Expression; MCF7-BRCA1-FFLuc reporter, luminescence, 48 h; response scale: scaled: vehicle 0%, 10 µM genistein 100%; Potency, µM (top dose mostly 46.1 µM), without a hit: top-dose activation, hits mostly activators; 380,000 compounds, 1.1% hits; AID 624202, 2012; also: potency is read from the fitted curve at half-maximal effect; nearly all actives have a fitted effect of over 80% in size
#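 Cells: MCF7-BRCA1-FFLuc, 2000/well. Exposure: 48 h, 37 °C, 5% CO2. Read: luminescence, 15 min post-substrate. Controls: genistein 10 microM (maximal activation), DMSO (neutral).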
# p53 reactivation: qHTS assay for re-activators of p53 using a Luc reporter; H1299 p53-A138V BP100-luciferase reporter, luminescence, 24 h; 320,000 compounds, 0.063% hits; Potency, µM (highest dose often 92.2 µM), for the others: at the top dose activity change, positive = activation, usual class: activators; AID 504706, 2011; also: potency is read from the fitted curve at half-maximal effect; % of control where 0% means no effect; nearly all actives have a fitted effect of over 45% in size
#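 H1299 (p53-null), stable ts p53-A138V + BP100-Luc; 1000 cells/well, Opti-MEM/10% FBS; cpd 4 pt, 1:5; 24 h, 37 deg C, 5% CO2; detection reagent 10 min RT; luminescence.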
# Nrf2 block: Nrf2 qHTS screen for inhibitors; A549 ARE-Fluc reporter, luciferase luminescence, 18-24 h; Potency, µM (doses to about 46 µM), inactives show at the top dose activity change, negative = inhibition, actives largely listed as inhibitors; 360,000 compounds, 2.1% hits; AID 504444, 2011; also: potency is read from the fitted curve at half-maximal effect; % is scaled to controls: 0 for no effect and ±100 for the full control effect; nearly all actives have a fitted effect of over 60% in size
#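 A549 ARE_Fluc cells, 5000/well, 5% FBS OPTI-MEM; compounds in dose-response, 18-24 h at 37 °C/5% CO2; CellTiter-Fluor viability read (Ex 405/Em 525), then BugLite luciferase luminescence = Nrf2 activity.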
# A549 tox: Nrf2 qHTS screen for inhibitors: counterscreen for cytotoxicity | 390,000 compounds, 0.16% hits | A549 ARE-Fluc cells, CellTiter-Fluor viability, 18-24 h | Potency, µM (highest dose often 46 µM), inactives show top-dose activity change, negative = cytotoxicity, most hits filed as inhibitors | AID 504648, 2011; also: potency is read from the fitted curve at half-maximal effect; % is scaled to controls: 0 for no effect and ±100 for the full control effect
#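 A549 ARE_Fluc cells in 5% FBS OPTI-MEM were exposed to compounds in concentration-response for 18-24 h at 37 deg C. Viability was read by CellTiter-Fluor fluorescence (Ex 405/Em 525) after 30 min, before the luciferase read.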
# The depositor's hits bear a star; ? = inconclusive; . = no result given; [ ] = another dose, or the depositor's remark. Unless noted, calls follow the shape of the dose curve; as a rule, active = well fitted curve in the direction sought with a large enough effect; inconclusive = small, poorly fitted or top-dose-only effect, or another doubt; inactive = no such curve, though single readings can be large; an effect the other way counts as inactive or inconclusive.
SMILES,IL2 activator,Nrf2 ARE act,BRCA1 expr up,p53 reactivation,Nrf2 block,A549 tox
CCOC(=O)c1c(C)[nH]c(C)c1C(=O)Cn1nnc(-c2ccccc2C)n1,-3.9,0.4%,-27.3%,1.2%,13µM*,-28.1%
c1ccc(-c2csc(-c3ccncc3)n2)cc1,-0.6,2.6%,84.3%,7.0%,0.1%,0.2%
COc1ccc(C2C(C(=O)Nc3cccnc3)=C(C)Nc3nc(-c4ccccc4)nn32)cc1OC (configuration not stated),.,3.9%,.,.,-7.5%,-1.2%
Cc1ccc(C)c(N2CCN(C(=O)Nc3ccc4c(c3)N(C)C(=O)CS4)CC2)c1,-4.1,10.9%,-56.1%,2.2%,16.4µM*,-4.7%
CCN(CC)c1ccc(/C=C2\CCC(/C=N/NC(=O)c3ccc(=O)n(C)c3)=C2N2CCOCC2)cc1,70.7*,0.0%,-54.5%,-9.3%,-5.3%,-15.2%
Cc1nnc(SC(=O)N2c3ccccc3Sc3ccccc32)s1,-2.7,?,-103.0%,-34.0%,13µM*,-0.1%
Cc1cccc(OCCC(=O)NO)c1,.,.,-3.6%,.,.,.
Cc1cc(C(=O)Nc2nc(-c3ccccn3)cs2)ccc1[N+](=O)[O-],-0.9,5.0%,-77.2%,27.7%,?,?
C=CCN1CCN(C(=O)CSc2ccccc2)CC1,-0.2,3.4%,11.2µM*,.,?,9.0%
O=C(Nc1ccccc1OC(=O)c1ccc(Cl)cc1)c1ccc(Cl)cc1,-0.7,?,-15.2%,?,?,1.6%
Cc1cnc(NC(=O)c2ccc(OCC3CCCO3)cc2)s1 (configuration not stated),-0.3,-2.1%,-26.1%,-8.5%,?,-0.4%
CCOc1ccc(S(=O)(=O)Nc2nc3ccccc3nc2-n2ccc(=NC(=O)c3cccs3)cc2)cc1,?,1.5%,12.1%,-2.5%,1.8%,18.3%
Fc1ccccc1-c1nc(-c2ccncc2)no1,1.0,12.6µM*,0.0%,15.3%,?,1.8%
Cc1ccc(NC(=S)N2CCC(c3ccc(C)cc3)C2)cc1 (configuration not stated),-0.4,6.1%,11.2µM*,28.5%,3.8%,3.8%
N#Cc1cccn1-c1nccc(-c2cccs2)n1,0.3,4.47µM*,2.2%,9.3%,?,-1.4%
O=C(CNC(=O)c1ccc(Cl)cc1)OC(C(=O)Nc1cc(C(F)(F)F)ccc1Cl)c1ccccc1 (configuration not stated),.,.,.,.,4.2%,?
O=C(CCc1nnc(-c2ccsc2)o1)N1CCc2c(Cl)cccc2C1,-2.2,8.1%,11.2µM*,4.4%,?,14.1%
COc1cccc(NC(=O)c2ccc(CN3CCc4ccccc4C3)cc2)c1,0.0,7.7%,29.2%,-2.8%,14.6µM*,-0.2%
CCc1nnc(NC(=O)CSc2ccc(-c3ccc(C)cc3)nn2)s1,-0.5,0.7%,11.2µM*,-1.8%,18.2%,-11.5%
CCc1nnc(NC(=O)c2cc(S(=O)(=O)N(CC)CC)ccc2Cl)s1,?,2.9%,10.2%,6.0%,16.4µM*,-16.9%
CCOc1ccccc1CNC(=O)CCCn1c(=O)c2cccn2c2ccc(F)cc21,.,0.8%,.,.,-16.3%,-8.9%
CC(C)COc1ccc(C(=O)N(Cc2ccc(N(C)C)cc2)Cc2ccco2)cc1,.,-1.2%,.,.,?,1.5%
CN(C#N)c1nc(N2CCOCC2)nc(N2CCOCC2)n1,-0.3,-0.6%,-40.3%,.,?,-3.0%
CC(C)Oc1ccc(CNC(=O)c2cccc(NC(=O)N3CCSc4ncccc43)c2)cc1,.,3.3%,.,.,23.1µM*,3.7%
O=C(c1ccc(F)cc1)N1CCC(c2ccccc2)C1 (configuration not stated),-2.7,1.6%,6.31µM*,15.5%,?,-3.7%
SMILES,IL2 activator,Nrf2 ARE act,BRCA1 expr up,p53 reactivation,Nrf2 block,A549 tox
CCCCC(Sc1ccc2nnc(-c3ccccn3)n2n1)C(=O)O (configuration not stated),.,.,10.3%,.,1.5%,1.7%
COc1ccccc1NS(=O)(=O)c1cc(NC(=O)C2CCC2)ccc1N1CCCCC1,-3.3,-0.6%,-33.2%,-2.3%,?,1.9%
O=[N+]([O-])c1cccnc1N1CCC(c2cc(-c3ccc(Cl)cc3Cl)n[nH]2)CC1,-0.3,-1.0%,-83.4%,7.7%,18.4µM*,?
Cc1cccc(Nc2nnc(-c3ccc(C)c(S(=O)(=O)N4CCN(C)CC4)c3)c3ccccc23)c1,.,5.3%,.,.,?,?
COCCNc1nc2c(c(=O)n(C)c(=O)n2C)n1Cc1c(F)cccc1Cl,.,-1.1%,21.0%,.,18.4µM*,-7.1%
Cc1cccc(-n2c(-c3ccccc3)cn3c4c(=O)[nH]c(=O)n(C)c4nc23)c1,.,-1.2%,0.3%,.,-1.6%,1.1%
Cc1ccc(S(=O)(=O)NCCC(=O)Nc2cc(S(=O)(=O)N(C)C)ccc2C)cc1C,0.0,-0.6%,-15.6%,-5.4%,7.31µM*,0.5%
Cc1cccc(NS(=O)(=O)c2ccc(NC(=O)N3CCCC3)cc2)c1,.,0.2%,.,.,.,5.5%
O=C(CCN=C1NS(=O)(=O)c2ccccc21)Nc1ccc(F)cc1Cl,-0.6,4.6%,3.1%,1.1%,9.2µM*,9.7%
CCn1c(CCCOc2ccc(Cl)cc2Cl)n[nH]c1=S,-2.0,7.8%,6.31µM*,3.3%,-19.0%,0.7%
O=C(Nc1ncnc2sc3c(c12)CCCCC3)c1ccccc1,-0.9,0.2%,-0.6%[1.84 µM],2.0%,-23.5%,-11.8%
CCOc1ccccc1C(=O)NC1CC2CCCC(C1)N2Cc1nnnn1Cc1ccco1 (configuration not stated),-1.0,-0.5%,-29.7%,-5.8%,-18.3%,-11.5%
Clc1nc2sccn2c1/C=N/n1cnc2ccccc21,-2.4,3.16µM*,-46.3%,3.1%,?,3.0%
CCC(=O)NCCc1nc2cc(NC(=O)c3cccc([N+](=O)[O-])c3)ccc2n1C,-2.3,4.0%,3.16µM*,16.1%,2.7%,-6.3%
CCc1cccc(C)c1NC(=O)CN1CCCN(Cc2ccccc2Cl)S1(=O)=O,.,0.8%,.,.,-11.7%,0.4%
CC1(C)O[C@@H]2C[C@H]3[C@@H]4C[C@H](F)C5=CC(=O)CC[C@]5(C)[C@H]4[C@@H](O)C[C@]3(C)[C@]2(C(=O)CO)O1,-0.3,0.4%,0.0%,-1.7%,?,-1.4%
